“And” between values parts separate entries of the source, which are not always exact repeats. Equal values may be shown once. The source made the active and inactive calls. Rule as the data show it, unless noted: active = inhibition above about 80%; inactive = the rest.
Legend:
F380Y = assay: BK channel mutant inhibitors and activators – cell-based, U2OS BacMam, thallium flux, beta subunits, selectivity assay, profiling panel (AID 1259406;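 active = thallium flux through the channel raised or lowered by more than 3 SD from vehicle-only wells, actives on both sides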;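 also: initial slope of Thallos dye fluorescence rise after thallium is added; log ratio against the mean of 0.3% DMSO vehicle wells on the same plate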); details: U2OS BacMam BK variants, at 30 µM
F380Y/beta1 = assay: as above; details: U2OS BacMam BK variants, at 30 µM
[1] = growth inhibition, single agents and combos, UWB1.289, cell-based, BGB or cisplatin combos, synergistic combos for chromothripsis tumors (AID 1671456); details: UWB1.289 ovarian carcinoma cells, stronger effect = higher value;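 also: cells exposed to compound for four days; 0% = vehicle DMSO and 100% = killing by high DMSO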
[2] = growth inhibition, single agents and combos, LFS_MB_2R, cell-based, cisplatin combos, synergistic combos for chromothripsis tumors (AID 1671457); details: LFS_MB_2R medulloblastoma cells, stronger effect = higher value;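 also: cells exposed to compound for four days before readout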
[3] = growth inhibition, MDA-MB-436, cell-based, BGB or cisplatin combos, synergistic combos for chromothripsis tumors (AID 1671458; call rule not given here;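 also: cells exposed for 96 hours; 0% = vehicle DMSO and 100% = killing by high DMSO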); details: MDA-MB-436 breast carcinoma growth inhibition, drug combinations, stronger effect = higher value
[4] = UWB1.289_BRCA1 ovarian cancer growth, cell-based, BGB or cisplatin combinations (AID 1671459); details: UWB1.289 BRCA1 ovarian carcinoma, drug combinations, stronger effect = higher value
[5] = drug combination toxicity in non-malignant astrocytes – cell-based, BGB or cisplatin IC20 combos, cytotoxicity control for chromothriptic childhood tumor combination screen (AID 1671460); details: Human astrocytes, viability inhibition, drug combinations, at 0.5 µM, stronger effect = higher value;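 also: cells exposed to compounds for 96 hours before viability readout; 0% = vehicle and 100% = killing control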
[6] = BT084 cell growth, single and combined drugs, ICGC_MB145, cisplatin and BGB IC40 combos (AID 1671461); details: BT084 medulloblastoma cells, drug combinations, stronger effect = higher value;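 also: cells exposed to drugs for 96 hours; 0% = vehicle DMSO and 100% = high DMSO full killing control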
[7] = RCMB18 cell growth, single agent and combined, cisplatin and BGB IC40 combos (AID 1671462); details: RCMB18 medulloblastoma cells, stronger effect = higher value;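 also: cells exposed to compound for four days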
[8] = CRL1545 cell growth, single agent and combined, cisplatin and BGB IC20 combos (AID 1671464); details: CRL1545 osteosarcoma cells, stronger effect = higher value;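 also: cells exposed to compound for 96 hours before readout; 0% = vehicle DMSO and 100% = high DMSO killing control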
[9] = measured here: inhibition with BGB combination, at 0.05 µM
[10] = measured here: inhibition with cisplatin combination, at 0.05 µM
[11] = measured here: combination with cisplatin, at 0.5 µM
[12] = measured here: combination with cisplatin, at 5 µM
[13] = measured here: BGB combination, at 0.5 µM
[14] = measured here: BGB combination, at 5 µM
[15] = measured here: cisplatin combination, at 0.5 µM
[16] = measured here: cisplatin combination, at 5 µM
[17] = BGB combination, concentration series, at 5 µM
[18] = cisplatin combination, concentration series, at 5 µM
[19] = measured here: combo with BGB IC20
[20] = measured here: combo with cisplatin IC20
[21] = cisplatin combination, at 0.5 µM
[22] = measured here: BGB IC40 combination 0.05 uM, at 0.05 µM
[23] = measured here: BGB IC40 combination, at 0.05 µM
[24] = measured here: with BGB IC20 combination, at 0.5 µM
[25] = measured here: with cisplatin IC20 combination, at 0.5 µM

## Cc1cccc(C)c1OCC(C)N (stereo unspecified)
F380Y
  log fold change Tl+ flux: -0.014 (inactive)
F380Y/beta1
  log fold change Tl+ flux: 0.0282 (inactive)

## COC(=O)CCc1ccc(OCC(O)CNC(C)C)cc1 (stereo unspecified)
F380Y
  log fold change Tl+ flux: -0.0174 (inactive)
F380Y/beta1
  log fold change Tl+ flux: 0.0192 (inactive)

## Cc1ccnc2c1NC(=O)c1cccnc1N2C1CC1
[1]; at 0.5 µM
  inhibition: -0.21% (inactive)
[1]; [9]
  inhibition: -23.1%
[1]; [10]
  inhibition: -13.9%
[2]; at 0.5 µM
  inhibition: -7.48% (inactive)
[2]; [11]
  inhibition: 3.86%
[2]; [12]
  inhibition: -37.6%
[3]; at 0.5 µM
  inhibition: -22.8% (inactive)
[3]; [13]
  inhibition: -19.7%
[3]; [14]
  inhibition: -27%
[3]; [15]
  inhibition: -29.5%
[3]; [16]
  inhibition: -14.1%
[4]; [17]
  inhibition: -12.7%
[4]; at 0.5 µM
  inhibition: -12.9% (inactive)
[4]; [18]
  inhibition: -3.3%
[5]
  inhibition: -5.51% (inactive)
[5]; [19]
  inhibition: -5.33%
[5]; [20]
  inhibition: 4.46%
[6]; at 0.5 µM
  inhibition: -28.8% (inactive)
[6]; [21]
  inhibition: -7.59%
[6]; cisplatin combination, at 5 µM
  inhibition: -3.69%
[6]; [22]
  inhibition: -12.5%
[6]; single agent, at 5 µM
  inhibition: -22.7%
[7]; at 0.5 µM
  inhibition: -8.82% (inactive)
[7]; cisplatin combo, at 5 µM
  inhibition: 24.6%
[7]; [23]
  inhibition: -2.75%
[7]; [11]
  inhibition: 5.5%
[7]; single agent, at 5 µM
  inhibition: -19.9%
[8]; at 0.5 µM
  inhibition: -10.3% (inactive)
[8]; [24]
  inhibition: -9.73%
[8]; [25]
  inhibition: -13%
[8]; single agent, at 0.05 µM
  inhibition: -39.8%
[8]; single agent, at 5 µM
  inhibition: 1.39%
F380Y
  log fold change Tl+ flux: -0.00202 (inactive)
F380Y/beta1
  log fold change Tl+ flux: 0.0188 (inactive)

## Cn1nnc2c(C(N)=O)ncn2c1=O
[1]; at 0.5 µM
  inhibition: 10.5% (inactive) and 0.13% (inactive)
[1]; [9]
  inhibition: 4.75% and -18.9%
[1]; [10]
  inhibition: 25.6% and -6.43%
[2]; at 0.5 µM
  inhibition: 7.22% (inactive) and -24.1% (inactive)
[2]; [11]
  inhibition: 1.03% and -18.7%
[2]; [12]
  inhibition: 8.16% and -14%
[3]; at 0.5 µM
  inhibition: 6.91% (inactive) and -16.3% (inactive)
[3]; [13]
  inhibition: 12.9% and -14.6%
[3]; [14]
  inhibition: 4.06% and -13.6%
[3]; [15]
  inhibition: 2.96% and -35.2%
[3]; [16]
  inhibition: 1.26% and -29.8%
[4]; [17]
  inhibition: 6.41% and 2.63%
[4]; at 0.5 µM
  inhibition: 6.2% (inactive) and -1.71% (inactive)
[4]; [18]
  inhibition: -10.8% and 7.27%
[5]
  inhibition: 14.2% (inactive) and -4.55% (inactive)
[5]; [19]
  inhibition: 6.32% and -9.95%
[5]; [20]
  inhibition: 16.8% and -6.6%
[6]; at 0.5 µM
  inhibition: -1.52% (inactive) and -18.4% (inactive)
[6]; [21]
  inhibition: -21% and -7.48%
[6]; cisplatin combination, at 5 µM
  inhibition: 1.38% and -35.6%
[6]; [22]
  inhibition: -9.43% and 0.326%
[6]; single agent, at 5 µM
  inhibition: 8.38% and -21.4%
[7]; at 0.5 µM
  inhibition: -3.58% (inactive) and -13.6% (inactive)
[7]; cisplatin combo, at 5 µM
  inhibition: -29.7% and 13.3%
[7]; [23]
  inhibition: 7.57% and -3.63%
[7]; [11]
  inhibition: -5.87% and -11.2%
[7]; single agent, at 5 µM
  inhibition: -2.81% and -25.8%
[8]; at 0.5 µM
  inhibition: -15.1% (inactive) and -33.6% (inactive)
[8]; [24]
  inhibition: -16.2% and -3.96%
[8]; [25]
  inhibition: -16.4% and -48.4%
[8]; single agent, at 0.05 µM
  inhibition: -25.4% and 17.1%
[8]; single agent, at 5 µM
  inhibition: -10.6% and 18.5%
F380Y
  log fold change Tl+ flux: -0.0478 (inactive)
F380Y/beta1
  log fold change Tl+ flux: -0.022 (inactive)

## NCC1CCC(C(=O)Oc2ccc(CCC(=O)O)cc2)CC1 (stereo unspecified)
F380Y
  log fold change Tl+ flux: -0.0268 (inactive)
F380Y/beta1
  log fold change Tl+ flux: -0.0246 (inactive)

## CCOc1cc(CC(=O)N[C@@H](CC(C)C)c2ccccc2N2CCCCC2)ccc1C(=O)O
F380Y
  log fold change Tl+ flux: 0.252 (active)
F380Y/beta1
  log fold change Tl+ flux: 0.45 (active)
